{
  "source": "the supplement of paper PMC10338343",
  "note": "± gives the standard deviation.",
  "data": [
    {"system": "MILI (PIWIL2) piRISC loaded with L1MC piRNA (26 nt)", "experiment": "pre-steady-state target cleavage rate (min^-1); guide: L1MC piRNA 5'p-UAACUAAAUACUAUGCAAGCUGUAGG; higher = faster piRNA-guided slicing of the target", "conditions": "auxiliary factor: 500 nM mouse GTSF1", "description": "(§1)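 Cleave-'n-Seq: a library of target RNAs (target site embedded in constant flanks, ACAGCATTCCGCGTTAGTGATATCCG... 5' flank; DNA-blocked outside the site) at 0.1 nM was incubated with 1 nM active mouse MILI or MIWI piRISC (synthetic 5'-monophosphorylated piRNA guide) with or without 500 nM mouse GTSF1 at 33 °C for 1 min to 16 h. Uncleaved targets were sequenced and normalised to non-target controls, and the pooled three trials were fitted to a burst-and-steady-state model to give the pre-steady-state cleavage rate (min^-1; k3 is constrained to at most 1e-4). Sequence is the target site only; target names encode pairing extent (gX:gY) and contiguous / 1-mismatch / 2-mismatch / bulge geometry. Fits with R² ≤ 0 are excluded.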", "values": [
      {"sequence": "UCCUCCUACAGCUUGCAUAGUAUUAUCAAA", "pre-steady-state target cleavage rate": "0.0973 ± 0.021"},
      {"sequence": "UCCUGGAACAGCUUGCAAUGUAUUUAGUAA", "pre-steady-state target cleavage rate": "0.0829 ± 0.011"},
      {"sequence": "UCCUGGAUCAGCUUGCAUAGAUAUUUAGUUA", "pre-steady-state target cleavage rate": "0.0135 ± 0.004"},
      {"sequence": "UCCUCCUACAGCUUGCAUUGUAAUUAGUUA", "pre-steady-state target cleavage rate": "0.166 ± 0.013"},
      {"sequence": "UCCUGGAACAGCUUGCAUAGUAUUUCGUUA", "pre-steady-state target cleavage rate": "0.0829 ± 0.02"},
      {"sequence": "UCCUGGAUCAGCUAGCAUAGUAAUUAGUUA", "pre-steady-state target cleavage rate": "0.152 ± 0.015"},
      {"sequence": "UCCUGGAUGUCGUUGCAGAGUAUUUAGUUA", "pre-steady-state target cleavage rate": "0.0117 ± 0.0043"},
      {"sequence": "UCCUGGAUGAGCAUGCAUAGUAUAUAGUUA", "pre-steady-state target cleavage rate": "0.213 ± 0.022"},
      {"sequence": "UCCUGGAUGUGCUUGCAUACUAUUUUGUUA", "pre-steady-state target cleavage rate": "0.00854 ± 0.0058"},
      {"sequence": "UCCUGGUUGAGCUUGCAUAGUAUUUACAAA", "pre-steady-state target cleavage rate": "0.0198 ± 0.0068"},
      {"sequence": "UCCUGGAACAGGUUGCAUAGUAUUUUGUUA", "pre-steady-state target cleavage rate": "0.132 ± 0.018"},
      {"sequence": "UCCUCCUACAGCUUGGAUAGUAUUUAGAAA", "pre-steady-state target cleavage rate": "0.0815 ± 0.017"},
      {"sequence": "UCCUGCUACAUCUUGCAUAGUAUUUAGUUA", "pre-steady-state target cleavage rate": "0.239 ± 0.02"},
      {"sequence": "UCCUGCAACAGCUUGCAAAGUAUUUAGUUA", "pre-steady-state target cleavage rate": "0.166 ± 0.012"},
      {"sequence": "UCCUGGAUGUGCAUGCAUAGUAUUUACUUA", "pre-steady-state target cleavage rate": "0.065 ± 0.018"},
      {"sequence": "UCCUCGUACAGCUUGCAUAGUAUUUAGAUA", "pre-steady-state target cleavage rate": "0.177 ± 0.025"},
      {"sequence": "UCCUGGUACAGCUUGCUAAGUAUUUAGUUA", "pre-steady-state target cleavage rate": "0.123 ± 0.015"},
      {"sequence": "UCCUGGUACAGCUUGCAUAGAUUUUACAAA", "pre-steady-state target cleavage rate": "0.00751 ± 0.0049"},
      {"sequence": "UCCUGGAUGAGCUUGCUUAGUUUUUAGUUA", "pre-steady-state target cleavage rate": "0.0134 ± 0.0052"},
      {"sequence": "UCCUGGAUGAUGCUUGCAUAGUAUUUAGUUA", "pre-steady-state target cleavage rate": "0.228 ± 0.023"},
      {"sequence": "UCCUGCUACACCAUGCAUAGUAUUUAGUUA", "pre-steady-state target cleavage rate": "0.223 ± 0.015"},
      {"sequence": "UCCUGGAUGUCCUUGCCUAGUAUUUAGUUA", "pre-steady-state target cleavage rate": "0.0522 ± 0.0084"},
      {"sequence": "UCCUGGAAGUCCUUGCAUAGUAUUUAGAAA", "pre-steady-state target cleavage rate": "0.151 ± 0.03"},
      {"sequence": "UCCUGCUACUGCUUGCAUAGUAUUUAGAAA", "pre-steady-state target cleavage rate": "0.0315 ± 0.0099"}
    ]},
    {"system": "MILI (PIWIL2) piRISC loaded with L1MC piRNA (26 nt)", "experiment": "pre-steady-state target cleavage rate (min^-1); guide: L1MC piRNA 5'p-UAACUAAAUACUAUGCAAGCUGUAGG; MIWI and MILI are mouse PIWI proteins and EfPiwi is from a freshwater sponge; tags in brackets are library labels; higher = faster piRNA-guided slicing of the target", "conditions": "auxiliary factor: none (no GTSF1)", "description": "as §1", "values": [
      {"sequence": "UCCUGGAACAGCUUGCAAUGUAUUUAGUAA", "pre-steady-state target cleavage rate": "0.00326 ± 0.0026"},
      {"sequence": "UCCUGGAUCAGCUUGCAUAGAUAUUUAGUUA", "pre-steady-state target cleavage rate": "0.00307 ± 0.0026"},
      {"sequence": "UCCUCCUACAGCUUGCAUUGUAAUUAGUUA", "pre-steady-state target cleavage rate": "0.00423 ± 0.0019"},
      {"sequence": "UCCUGGAUCAGCUAGCAUAGUAAUUAGUUA", "pre-steady-state target cleavage rate": "0.00502 ± 0.0022"},
      {"sequence": "UCCUGGAUGUCGUUGCAGAGUAUUUAGUUA", "pre-steady-state target cleavage rate": "0.0038 ± 0.0022"},
      {"sequence": "UCCUGGAUGAGCAUGCAUAGUAUAUAGUUA", "pre-steady-state target cleavage rate": "0.00752 ± 0.0029"},
      {"sequence": "UCCUGGAACAGGUUGCAUAGUAUUUUGUUA", "pre-steady-state target cleavage rate": "0.00924 ± 0.0022"},
      {"sequence": "UCCUGCUACAUCUUGCAUAGUAUUUAGUUA", "pre-steady-state target cleavage rate": "0.0095 ± 0.0022"},
      {"sequence": "UCCUGCAACAGCUUGCAAAGUAUUUAGUUA", "pre-steady-state target cleavage rate": "0.00683 ± 0.0024"},
      {"sequence": "UCCUGGAUGUGCAUGCAUAGUAUUUACUUA", "pre-steady-state target cleavage rate": "0.00616 ± 0.0026"},
      {"sequence": "UCCUGGUACAGCUUGCUAAGUAUUUAGUUA", "pre-steady-state target cleavage rate": "0.00432 ± 0.0026"},
      {"sequence": "UCCUGGAUGAGCUUGCUUAGUUUUUAGUUA", "pre-steady-state target cleavage rate": "0.00418 ± 0.0026"},
      {"sequence": "UCCUGGAUGAUGCUUGCAUAGUAUUUAGUUA", "pre-steady-state target cleavage rate": "0.00923 ± 0.0034"},
      {"sequence": "UCCUGCUACACCAUGCAUAGUAUUUAGUUA", "pre-steady-state target cleavage rate": "0.00794 ± 0.0027"},
      {"sequence": "UCCUGGAUGUCCUUGCCUAGUAUUUAGUUA", "pre-steady-state target cleavage rate": "0.00452 ± 0.002"}
    ]}
  ]
}
